Structures are written as SMILES. Where “and” joins values, the source holds several entries; their conditions need not be identical. Equal values may be shown once. Where a structure was tested more than once in an assay, its records may differ in their call. Calls of active or inactive are those of the source. Rule for the calls: active = hit-call score of the fitted dose curve at least 0.9, where 1 is the maximum; inactive = score below 0.9.

Read-out in assay [1]: Monocyte Chemoattractant Protein-1 (MCP1), CCL2 (gene 6347)
Description: BSK_BF4T_MCP1: BioMAP Diversity Plus: BF4T Assay for Monocyte Chemoattractant Protein-1 (MCP1) Biomarker Activity (AID 2284259). The conditions noted are these: primary human bronchial epithelial cells with fibroblasts. Put shortly: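 Co-culture of bronchial epithelial cells and dermal fibroblasts dosed with chemical; MCP-1 measured by ELISA 24 h later. Activity fitted in positive direction versus DMSO; cytotoxicity checked by SRB staining in parallel cultures.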

Read-out in assay [2]: CD90, THY1 (gene 7070)
Description: BSK_BF4T_CD90: BioMAP Diversity Plus: BF4T Assay for CD90 Biomarker Activity (AID 2284262). Conditions: primary human bronchial epithelial cells with fibroblasts. Put shortly:
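Co-culture of human bronchial epithelial cells and dermal fibroblasts, 24 h compound exposure. Cell-surface CD90 measured by ELISA relative to DMSO; parallel SRB total-protein staining for cytotoxicity.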

Read-out in assay [3]: Interleukin-1 alpha (IL1a), IL1A (gene 3552)
The assay is described as follows: BSK_BF4T_IL1a: BioMAP Diversity Plus: BF4T Assay for Interleukin-1 alpha (IL1a) Biomarker Activity (AID 2284264). The conditions noted are these: primary human bronchial epithelial cells with fibroblasts. The gist of the method: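 Human bronchial epithelial cells co-cultured with dermal fibroblasts, dosed and read at 24 h. Secreted/surface IL-1α quantified by ELISA; gain-of-signal fitted relative to DMSO baseline. Parallel SRB total-protein staining tracked cytotoxicity.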

Read-out in assay [4]: Decorin, DCN (gene 1634)
Description: BSK_MyoF_Decorin: BioMAP Diversity Plus: MyoF Assay for Decorin Biomarker Activity (AID 2284265). Conditions: primary human lung fibroblasts. The gist of the method:
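Lung fibroblast cultures, 24 h chemical exposure. Decorin by ELISA, positive fitting direction, DMSO baseline.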

Read-out in assay [5]: KRT18 (gene 3875)
Description: BSK_BF4T_Keratin818: BioMAP Diversity Plus: BF4T Assay for Keratin 818 Biomarker Activity (AID 2284266). The conditions noted are these: primary human bronchial epithelial cells with fibroblasts. Put shortly: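 Co-culture of human bronchial epithelial cells and dermal fibroblasts, chemical exposure 24 h. Keratin 8/18 measured by ELISA; positive-direction fit vs DMSO. SRB total protein run in parallel cultures for cytotoxicity.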

The nature of assay [6]: BSK_MyoF_SRB: Viability Assessment in the BioMAP Diversity Plus: MyoF Assay (AID 2284267).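 Note: total protein by SRB absorbance in parallel cultures as cytotoxicity measure.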 Conditions: primary human lung fibroblasts. The gist of the method:
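Read-out is SRB absorbance at 560 nm, reflecting total protein in parallel lung fibroblast cultures harvested 24 h after compound addition. Cells were TCA-fixed (10%) and stained with 0.1% SRB; activity is referenced to DMSO.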

Read-out in assay [7]: Matrix Metallopeptidase 1 (MMP1), MMP1 (gene 4312)
Description: BSK_MyoF_MMP1: BioMAP Diversity Plus: MyoF Assay for Matrix Metallopeptidase 1 (MMP1) Biomarker Activity (AID 2284268). Conditions: primary human lung fibroblasts. Put shortly:
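MMP1 measured by ELISA 24 h after dosing primary human lung fibroblasts; cytotoxicity checked in parallel cultures by sulforhodamine B total-protein staining read at 560 nm.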

Read-out in assay [8]: Matrix Metallopeptidase 1 (MMP1), MMP1 (gene 4312)
The assay is described as follows: BSK_BF4T_MMP1: BioMAP Diversity Plus: BF4T Assay for Matrix Metallopeptidase 1 (MMP1) Biomarker Activity (AID 2284270). Conditions: primary human bronchial epithelial cells with fibroblasts. The gist of the method:
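Co-culture of human bronchial epithelial cells and dermal fibroblasts; MMP-1 levels measured by ELISA 24 hours after chemical dosing, relative to DMSO. Cytotoxicity checked in parallel cultures by SRB total-protein staining.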

Read-out in assay [9]: Tissue plasminogen activator (tPA), PLAT (gene 5327)
The assay is described as follows: BSK_BF4T_tPA: BioMAP Diversity Plus: BF4T Assay for Tissue plasminogen activator (tPA) Biomarker Activity (AID 2284272). The conditions noted are these: primary human bronchial epithelial cells with fibroblasts. The gist of the method: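 tPA level quantified by ELISA at 24 h post-treatment in bronchial epithelial/dermal fibroblast co-cultures, gain of signal scored against DMSO baseline. Parallel cultures stained with 0.1% SRB (560 nm) to flag overt cytotoxicity.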

Read-out in assay [10]: Plasminogen Activator Inhibitor-1 (PAI1), SERPINE1 (gene 5054)
Description: BSK_BF4T_PAI1: BioMAP Diversity Plus: BF4T Assay for Plasminogen Activator Inhibitor-1 (PAI1) Biomarker Activity (AID 2284273). The conditions noted are these: primary human bronchial epithelial cells with fibroblasts. The gist of the method: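 Co-culture of human bronchial epithelial cells and dermal fibroblasts exposed to compound for 24 h. PAI-1 measured by ELISA; activity fitted in positive direction versus DMSO. Parallel SRB staining assessed overt cytotoxicity.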

As for `OCC(F)(F)C(F)(F)C(F)(F)C(F)(F)C(F)(F)C(F)(F)C(F)(F)C(F)(F)C(F)(F)C(F)(F)C(F)(F)F`, the result in [1], in assay [2], in assay [3], in assay [4], in assay [5] and in [6] was inactive. Also, the outcome in [7], in [8], in assay [9] and in [10] was inactive.
On to `O=C(NO)c1ccccc1`, for which the result in assay [4], in [6] and in assay [7] was inactive.
One may read the AC50 as the midpoint of the concentration-response curve, whichever way the signal moves. Regarding `Cc1ccc(C(=O)c2ccccc2)cc1`, the result in [4] and in assay [6] was inactive. The AC50 in assay [7] is 38.7 µM (active).
In the case of `CC[N+](CC)(CC)Cc1ccccc1`, the result in assay [4], in [6] and in assay [7] was inactive.
For `CCCCCCCCCCCCCCCCCC[N+](C)(C)Cc1ccccc1`, the AC50 is 10 µM (active) in [4] and 2.65 µM (active) in [6]. Further, in [7], the outcome was inactive.
For `Oc1cc2ccccc2cc1O`, the outcome in [4], in [6] and in assay [7] was inactive.
Turning to `O=P(O)(O)CCC(F)(F)C(F)(F)C(F)(F)C(F)(F)C(F)(F)C(F)(F)C(F)(F)C(F)(F)F`, the result in assay [1], in assay [2], in assay [3], in [4], in assay [5] and in assay [6] was inactive. Further, the outcome in assay [7], in [8], in assay [9] and in [10] was inactive. Further, the AC50 in [9] was 19.2 µM (active).
As for `CN(CCO)S(=O)(=O)C(F)(F)C(F)(F)C(F)(F)C(F)(F)C(F)(F)C(F)(F)C(F)(F)C(F)(F)F`, the outcome in assay [1], in assay [2], in assay [3], in assay [4], in [5] and in [6] was inactive. In addition, the outcome in assay [7], in assay [8], in assay [9] and in assay [10] was inactive.
For the molecule `C[C@]12CC[C@@H]3c4ccc(O)cc4CC[C@H]3[C@@H]1C[C@@H](O)[C@@H]2O`, the result in assay [4], in assay [6] and in [7] was inactive.
As to `COC1=CC(=O)C[C@@H](C)[C@]12Oc1c(Cl)c(OC)cc(OC)c1C2=O`, the outcome in assay [4] and in assay [6] was inactive. In addition, the AC50 in assay [7] was 20 µM (active).
Regarding `OCCN1CN(CCO)CN(CCO)C1`, the outcome in [4], in assay [6] and in assay [7] was inactive.
Take `Clc1ccc(Nc2nnc(Cc3ccncc3)c3ccccc23)cc1`: the result in assay [4] and in assay [7] was inactive.
As for `O=C(O)CCC(F)(F)C(F)(F)C(F)(F)C(F)(F)C(F)(F)C(F)(F)F`, the outcome in assay [1], in assay [2], in [3], in assay [4], in assay [5] and in assay [6] was inactive. In addition, the result in assay [7], in assay [8], in assay [9] and in assay [10] was inactive.
As for `O=C(CC(=O)C(F)(F)C(F)(F)C(F)(F)F)c1cccs1`, the AC50 was 22.9 µM (active) and 10.9 µM (active) in assay [1]; 9.69 µM (active) in assay [2]; 43 µM (active) and 45 µM (active) in assay [3]; 23.1 µM (active) and 28 µM (active) in [5]; 19.3 µM (active) and 17 µM (active) in assay [8]; 30 µM (active) in assay [9]. Also, the AC50 in assay [10] was 16.9 µM (active) and 15.5 µM (active). The outcome in assay [2], in assay [4], in assay [6] and in assay [7] was inactive.
Consider `CN(C)c1ccc(C(=C2C=CC(=[N+](C)C)C=C2)c2ccccc2)cc1`, for which the outcome in [4] and in assay [7] was inactive. In addition, in assay [6], the AC50 is 0.485 µM (active).
`Cc1ccc(N=Nc2c(O)ccc3ccccc23)c(C)c1`: the result in [4], in [6] and in assay [7] was inactive.
`CCCCC(CC)C(=O)OCCOCCOCCOCCOC(=O)C(CC)CCCC` (stereo not drawn): the result in [4], in assay [6] and in assay [7] was inactive.
In the case of `O=P(O)(O)CCC(F)(F)C(F)(F)C(F)(F)C(F)(F)C(F)(F)C(F)(F)F`, the outcome in [1], in [2], in assay [3], in assay [4], in assay [5] and in assay [6] was inactive. Besides, the outcome in [7], in assay [8], in assay [9] and in assay [10] was inactive. Besides, the AC50 in assay [9] was 14.6 µM (active).

The record behind these values is PubChem BioAssay (EPA / NIEHS).
